Measurements published in PubChem BioAssay (Tox21).
Records with an inconclusive call do not appear. Calls of active or inactive are those of the source. Unless noted, the call rests on the fitted dose curve; in most records, active means well fitted curve in the direction sought with a large enough effect in the repeat runs; inconclusive means weak or mixed curves; inactive means no such curve, though single readings can be large; an effect the other way counts as inactive or inconclusive.

Legend:
[1] = qHTS assay to test for compound auto fluorescence at 535 nm (green) in HEK293 cells (AID 720680)
[2] = qHTS assay to test for compound auto fluorescence at 460 nm (blue) in HEK293 cell free culture (AID 720681)
Summary of the method: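 Blue fluorescence (Ex 405/Em 460 nm, triamterene-equivalent) was read immediately after pin transfer of compound or DMSO into medium (DMEM, 10% FBS) without cells.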

[3] = qHTS assay to test for compound auto fluorescence at 535 nm (green) in HEK293 cell free culture (AID 720682)
Summary of the method: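 Measurement is a direct plate read of green fluorescence (485 nm in, 535 nm out) after compound addition to serum-supplemented DMEM lacking cells, with fluorescein used to express intensities.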

[4] = qHTS assay to test for compound auto fluorescence at 590 nm (red) in HEK293 cell free culture (AID 720683)
Summary of the method: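 Red-channel autofluorescence of compounds in culture medium (DMEM, 10% FBS), no cells, measured at 540/590 nm. Rose Bengal sodium is the reference fluorophore for equivalence.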

[5] = qHTS assay to test for compound auto fluorescence at 590 nm (red) in HepG2 cell free culture (AID 720684)
Summary of the method: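 Steps: dispense MEM/10% FBS medium, no cells; pin compound or DMSO vehicle; read red channel, Ex/Em 540/590 nm. Output given as Rose Bengal sodium equivalents.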

[6] = qHTS assay to test for compound auto fluorescence at 460 nm (blue) in HepG2 cell free culture (AID 720685)
Summary of the method: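 Compound (23 nL) or DMSO pinned into cell-free MEM with 10% FBS; blue fluorescence read at 405/460 nm excitation/emission, expressed as auto-fluorescence equivalency to triamterene.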

[7] = qHTS assay to test for compound auto fluorescence at 535 nm (green) in HepG2 cell free culture (AID 720686)
[8] = qHTS assay to test for compound auto fluorescence at 460 nm (blue) in HepG2 cells (AID 720687)
Summary of the method: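 Blue-channel autofluorescence (Ex/Em 405/460 nm, triamterene-equivalent) was measured after 1 hr compound exposure at 37 C, 5% CO2. Cells were HepG2, plated overnight at 37 C in MEM plus 10% FBS.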

[9] = molecular target: Glucocorticoid receptor (Homo sapiens) (UniProt P04150); assay: qHTS assay to identify small molecule antagonists of the glucocorticoid receptor (GR) signaling pathway (AID 720692; active means well fitted inhibition curve with a large enough effect in the signal ratio in the repeat runs, not every such curve was filed as active; the % refers to the signal ratio)
Glucocorticoid receptor (Homo sapiens), sequence (P04150 whole entry, looked up): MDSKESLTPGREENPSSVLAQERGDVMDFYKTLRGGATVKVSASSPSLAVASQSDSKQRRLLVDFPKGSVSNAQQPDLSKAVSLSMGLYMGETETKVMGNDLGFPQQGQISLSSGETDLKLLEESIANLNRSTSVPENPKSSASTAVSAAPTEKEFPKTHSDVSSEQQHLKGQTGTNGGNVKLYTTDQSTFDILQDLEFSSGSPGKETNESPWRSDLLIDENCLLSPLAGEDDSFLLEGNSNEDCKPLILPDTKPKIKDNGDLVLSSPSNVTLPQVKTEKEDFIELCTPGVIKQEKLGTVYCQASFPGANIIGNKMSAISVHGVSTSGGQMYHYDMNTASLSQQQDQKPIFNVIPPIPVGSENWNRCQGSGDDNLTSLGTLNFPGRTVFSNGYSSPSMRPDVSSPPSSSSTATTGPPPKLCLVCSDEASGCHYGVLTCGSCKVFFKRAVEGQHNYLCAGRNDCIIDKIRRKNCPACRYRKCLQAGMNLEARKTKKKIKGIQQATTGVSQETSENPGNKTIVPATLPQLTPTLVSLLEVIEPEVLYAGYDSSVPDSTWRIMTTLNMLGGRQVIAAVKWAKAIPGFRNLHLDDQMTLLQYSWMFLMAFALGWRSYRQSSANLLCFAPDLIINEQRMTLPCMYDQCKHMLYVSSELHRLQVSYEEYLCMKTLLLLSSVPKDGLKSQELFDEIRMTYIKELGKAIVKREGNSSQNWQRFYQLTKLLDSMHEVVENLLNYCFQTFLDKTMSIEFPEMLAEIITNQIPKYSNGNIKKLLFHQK
Summary of the method: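 Inhibition of glucocorticoid signalling is measured in HeLa cells with a GRE-controlled beta-lactamase reporter; cells are co-treated with compound and 5 nM dexamethasone (final) for 18 h before FRET substrate readout.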

[10] = qHTS assay for identifying genotoxic compounds that show differential cytotoxicity against isogenic chicken DT40 cell lines with known DNA damage response pathways - wild type cell line (AID 743012); further: nearly all actives have a fitted effect of over 60% in size; further: potency means the concentration at half of the fitted maximal effect
Summary of the method: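 First, wild type DT40 cells were plated at 300 per well and equilibrated about 0.5 h at 37 C/5% CO2. Next, compounds in DMSO were added and exposure lasted 40 h. Finally, CellTiter-Glo was added for 30 min at room temperature and luminescence recorded.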

[11] = qHTS assay for identifying genotoxic compounds that show differential cytotoxicity against isogenic chicken DT40 cell lines with known DNA damage response pathways - Rev3 mutant cell line (AID 743014); further: nearly all actives have a fitted effect of over 55% in size; further: potency means the concentration at half of the fitted maximal effect
[12] = qHTS assay for identifying genotoxic compounds that show differential cytotoxicity against isogenic chicken DT40 cell lines with known DNA damage response pathways - Rad54/Ku70 mutant cell line (AID 743015); further: nearly all actives have a fitted effect of over 60% in size; further: potency means the concentration at half of the fitted maximal effect
[13] = qHTS assay to identify small molecule antagonists of the androgen receptor (AR) signaling pathway - cell viability counter screen (AID 743033; further: nearly all actives have a fitted effect of over 45% in size)
[14] = qHTS assay to identify small molecule antagonists of the glucocorticoid receptor (GR) signaling pathway - cell viability counter screen (AID 720693); further: nearly all actives have a fitted effect of over 55% in size
[15] = molecular target: Androgen receptor (Homo sapiens) (UniProt P10275); assay: qHTS assay to identify small molecule agonists of the androgen receptor (AR) signaling pathway (AID 743036; active means well fitted activation curve with a large enough effect in the signal ratio in the repeat runs, with a control signal flat, not every such curve was filed as active; the % refers to the signal ratio)
Androgen receptor (Homo sapiens), sequence (P10275 whole entry, looked up): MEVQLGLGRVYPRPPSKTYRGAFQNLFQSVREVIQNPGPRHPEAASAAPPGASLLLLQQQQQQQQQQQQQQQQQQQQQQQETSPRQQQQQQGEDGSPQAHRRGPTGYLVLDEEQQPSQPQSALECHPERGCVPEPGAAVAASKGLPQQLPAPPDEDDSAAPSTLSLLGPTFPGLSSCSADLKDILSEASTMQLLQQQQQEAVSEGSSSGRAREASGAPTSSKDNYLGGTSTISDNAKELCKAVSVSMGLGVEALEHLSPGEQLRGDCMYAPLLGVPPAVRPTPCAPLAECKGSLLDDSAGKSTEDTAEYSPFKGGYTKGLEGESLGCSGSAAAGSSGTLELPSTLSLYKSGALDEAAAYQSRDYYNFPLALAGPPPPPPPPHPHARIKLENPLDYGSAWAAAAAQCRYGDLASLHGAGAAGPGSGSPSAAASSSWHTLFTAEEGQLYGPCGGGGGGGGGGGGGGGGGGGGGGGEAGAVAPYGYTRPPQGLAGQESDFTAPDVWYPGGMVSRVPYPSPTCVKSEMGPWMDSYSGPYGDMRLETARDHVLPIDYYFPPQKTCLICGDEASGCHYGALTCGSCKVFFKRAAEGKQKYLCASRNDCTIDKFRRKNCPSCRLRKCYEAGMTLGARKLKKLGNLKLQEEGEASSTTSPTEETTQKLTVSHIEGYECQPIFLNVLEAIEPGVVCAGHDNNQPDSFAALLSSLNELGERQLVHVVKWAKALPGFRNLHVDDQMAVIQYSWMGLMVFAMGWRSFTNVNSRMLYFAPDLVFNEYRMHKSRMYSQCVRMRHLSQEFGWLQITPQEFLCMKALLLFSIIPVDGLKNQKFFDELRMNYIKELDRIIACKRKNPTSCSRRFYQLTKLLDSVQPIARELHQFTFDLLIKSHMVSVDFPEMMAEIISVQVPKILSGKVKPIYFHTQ
Summary of the method: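 Beta-lactamase under UAS control, stably integrated in HEK293 GripTite cells, reports receptor activation. After 16 h compound treatment, cells received FRET substrate for 2 h at room temperature before fluorescence reading.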

[16] = molecular target: Androgen receptor (Homo sapiens) (UniProt P10275); assay: qHTS assay to identify small molecule agonists of the androgen receptor (AR) signaling pathway using the MDA cell line (AID 743040; further: nearly all actives have a fitted effect of over 20% in size)
Summary of the method: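 Cells plated, 5 h at 37C/0% CO2; compound or DMSO pinned; 16 h at 37C; ONE-Glo added; luminescence measured after 30 min at room temperature. Reporter line: MDA-kb2 with MMTV-luciferase responsive to AR and GR.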

[17] = qHTS assay to identify small molecule antagonists of the androgen receptor (AR) signaling pathway using the MDA cell line - cell viability counter screen (AID 743041; further: nearly all actives have a fitted effect of over 45% in size)
Summary of the method: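 Cells were plated at 3,000 per well and left 5 h. Compounds in DMSO were then pinned in, followed by R1881. After 16 h at 37C, CellTiter-Fluor fluorescence gave viability.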

[18] = molecular target: Androgen receptor (Homo sapiens) (UniProt P10275); assay: qHTS assay to identify small molecule antagonists of the androgen receptor (AR) signaling pathway using the MDA cell line (AID 743042; further: nearly all actives have a fitted effect of over 55% in size)
Summary of the method: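 Antagonist mode: compounds plus R1881 agonist added to MDA-kb2 AR-luc cells, incubated 16 h at 37C. Luciferase reporter luminescence quantified, with multiplexed CellTiter-Fluor readout for cell viability.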

[19] = molecular target: Glucocorticoid receptor (Homo sapiens) (UniProt P04150); assay: qHTS assay to identify small molecule agonists of the glucocorticoid receptor (GR) signaling pathway (AID 720691; active means well fitted activation curve with a large enough effect in the signal ratio in the repeat runs, not every such curve was filed as active; the % refers to the signal ratio)
Summary of the method: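 qHTS in GR-bla HeLa cells: 4 h settling at 37 C/5% CO2, 18 h compound incubation at 37 C, 2 h LiveBLAzer B/G FRET substrate at room temperature, fluorescence intensity measured.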
On the % scale 0 is the no-effect control and ±100 the full control effect.

C[C@H](CN1CCCC1)C(=O)c1ccc(C(F)(F)F)cc1
inactive: outcome [1] | Potency [2] | outcome [3] | outcome [4] | outcome [5] | outcome [6] | outcome [7] | outcome [8] | Potency [9] | Potency [13]
active: Potency [10] 6.68 µM | Potency [11] 10.6 µM | Potency [12] 8.41 µM

CCCCCCCCCCCCCCCCC(=O)O
inactive: outcome [1] | Potency [2] | outcome [3] | outcome [4] | outcome [5] | outcome [6] | outcome [7] | outcome [8] | Potency [9] | Potency [14] | Potency [10] | Potency [11] | Potency [12] | Potency [13] | outcome [15] | outcome [16] | Potency [17] | Potency [18]

Cc1c(-c2cccnc2)c2ccccc2n1CCCCC(=O)O
inactive: outcome [1] | Potency [2] | outcome [3] | outcome [4] | outcome [5] | outcome [6] | outcome [7] | outcome [8] | Potency [14] | Potency [10] | Potency [12] | Potency [13] | Potency [17]
active: Potency [11] 30.6 µM

Cc1c(Nc2ncccc2C(=O)O)cccc1C(F)(F)F
active: Potency [10] 12.7 µM | Potency [12] 11.4 µM
inactive: fluorescence, % of fluorescein [1] 0.0171% [at 18.6 µM] | fluorescence, % of fluorescent control [2] -0.115% [at 18.6 µM] | activity change [3] 0.0935% [at 18.6 µM] | fluorescence, % of fluorescent control [4] -0.29% [at 18.6 µM] | fluorescence, % of Rose Bengal [5] 0.0144% [at 18.6 µM] | fluorescence, % of fluorescent control [6] 0.0612% [at 18.6 µM] | fluorescence, % of fluorescein control [7] -0.0657% [at 18.6 µM] | fluorescence, % of fluorescent control [8] 0.0693% [at 18.6 µM] | Potency [14] | Potency [11] | Potency [13]

CCOC(OCC)OCC
inactive: outcome [1] | Potency [2] | outcome [3] | outcome [4] | outcome [5] | outcome [6] | outcome [7] | outcome [8] | Potency [9] | Potency [14] | Potency [10] | Potency [11] | Potency [12] | Potency [13] | Potency [17]

CCCCCC1CCC(=O)O1 (stereo not drawn)
inactive: outcome [1] | Potency [2] | outcome [3] | outcome [4] | outcome [5] | outcome [6] | outcome [7] | outcome [8] | Potency [9] | Potency [14] | Potency [10] | Potency [11] | Potency [12] | Potency [13]

Cc1ccc(NC(=O)c2ccc(CN3CCN(C)CC3)cc2)cc1Nc1nccc(-c2cccnc2)n1
active: Potency [10] 15 µM | Potency [11] 11.9 µM | Potency [12] 13.3 µM
inactive: outcome [1] | Potency [2] | outcome [3] | outcome [4] | outcome [5] | outcome [6] | outcome [7] | outcome [8] | Potency [14] | Potency [13] | outcome [16] | Potency [17]

c1ccc(CN(Cc2ccccc2)Cc2ccccc2)cc1
inactive: outcome [1] | Potency [2] | outcome [3] | outcome [4] | outcome [5] | outcome [6] | outcome [7] | outcome [8] | Potency [19] | Potency [14] | Potency [10] | Potency [12] | Potency [13] | Potency [17]

CCCC(=O)OCc1ccccc1
inactive: outcome [1] | Potency [2] | outcome [3] | outcome [4] | outcome [5] | outcome [6] | outcome [7] | outcome [8] | Potency [14] | Potency [10] | Potency [11] | Potency [12]
